# The full ranking holds about 35,000 sequences; the median of “fluorescence intensity (a.u.)” is about 10,000, and the highest 2% start at about 52,000. For the sample, the highest values were picked, then their nearest neighbours and some sequences at random.
# Biological target: T1, OsWOX13 (Oryza sativa, UniProt Q5QMM3 1-267)
# T1 sequence: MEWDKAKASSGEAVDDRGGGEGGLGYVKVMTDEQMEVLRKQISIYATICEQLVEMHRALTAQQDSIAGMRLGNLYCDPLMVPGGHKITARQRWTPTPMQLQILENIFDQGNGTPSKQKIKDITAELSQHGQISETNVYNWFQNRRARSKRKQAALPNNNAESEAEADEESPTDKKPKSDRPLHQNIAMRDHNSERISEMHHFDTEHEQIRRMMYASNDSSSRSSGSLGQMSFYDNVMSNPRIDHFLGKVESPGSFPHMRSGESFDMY
# Test: protein-binding microarray (RPBM); PBS, 2% BSA, 51.3 ng/ul salmon testes DNA, 50 uM zinc acetate, 200 nM TF, 25 C, 1 h; high values mean tight binding
# Details: protein: recombinant; tags: N-terminal polyhistidine and DsRed monomer fusion (pET32a); label: CyDye5-dUTP incorporated in the synthesized complementary strand; 3' TTTTT single-stranded linker to array surface; dsDNA, one strand shown
# Procedure, shortened: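 An Axon 4000B scanner gave the binding signal as per-feature fluorescence intensity in arbitrary units. This followed washing of a custom Agilent array that had been incubated for 1 h at 25 °C with 200 nM protein in PBS, 2% BSA, salmon testes DNA and 50 µM zinc acetate. The proteins were transcription factors fused at the N-terminus to polyhistidine and DsRed, expressed in E. coli BL21-CodonPlus and purified on Ni–NTA.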
row,Sequence,binding signal
1,ACACCAATTGAACATTTGGATGTAAACATTAGGGATGCTGCGGAGTCACCTAGTGCAG,3400 fluorescence intensity (a.u.)
2,ATTTGTCTAGTACTCCTAATTGGTACATCGACGATCTGCGCGGAGTCACCTAGTGCAG,6670 fluorescence intensity (a.u.)
3,TGAAGATTGATGAGATGGACGGTACCATTGCCGATGCTGTCGGAGTCACCTAGTGCAG,56700 fluorescence intensity (a.u.)
4,CAATACATAACAGACAAATTATCAAAATAGATTAAAGTTTCGGAGTCACCTAGTGCAG,4710 fluorescence intensity (a.u.)
5,TTTGATTCTTTTAAATTAAATAATTTTAAAGTCATTGATACGGAGTCACCTAGTGCAG,21100 fluorescence intensity (a.u.)
6,TCATCTAATTAATTGGCAAGGTGATATGCGTCCCTGAAAACGGAGTCACCTAGTGCAG,39500 fluorescence intensity (a.u.)
7,TTAAATTTTCTATATAAATCTATTCAAATCTGCATAAATGCGGAGTCACCTAGTGCAG,3870 fluorescence intensity (a.u.)
8,ACTCATGCTTACTTGATTGATAGTGGAAGAACCTTTTCTTCGGAGTCACCTAGTGCAG,28200 fluorescence intensity (a.u.)
9,AGAAATTGATTCGTCGAGGATATTGATCTATTAGTAAATGCGGAGTCACCTAGTGCAG,36700 fluorescence intensity (a.u.)
10,TTCTCATTTTATTTAATTTAAAAGTAATTTATTACATGTTCGGAGTCACCTAGTGCAG,11600 fluorescence intensity (a.u.)
11,TTGATGTGCAATAATTAACGAGAGAAGAGTTTTCCCATAGCGGAGTCACCTAGTGCAG,10300 fluorescence intensity (a.u.)
12,AATCCTAATTATAAGATTTAAGACCTTTCTCTTCACTTCACGGAGTCACCTAGTGCAG,9800 fluorescence intensity (a.u.)
13,TAGATTGATTGTTACTCCGTACATAACCTTGTCTTCTTCGCGGAGTCACCTAGTGCAG,55400 fluorescence intensity (a.u.)
14,CTTGATGATTAATCAATTCAATCTTGGCTGTCATGAGAGGCGGAGTCACCTAGTGCAG,62000 fluorescence intensity (a.u.)
15,CTGATTAAGATCACTAATTGATCTGTCCACATTGCATCCTCGGAGTCACCTAGTGCAG,54800 fluorescence intensity (a.u.)
16,TAGCTTAGCTCGTATTCGTATAAAACGTAGTACAAGGTTCCGGAGTCACCTAGTGCAG,61300 fluorescence intensity (a.u.)
17,CAAAACGAAATTGATAGATCTTAATGAGTTGTACAACTTTCGGAGTCACCTAGTGCAG,20400 fluorescence intensity (a.u.)
18,ACGAATCTATTGAGCCTAATTAATTCATAATTAGTCTATGCGGAGTCACCTAGTGCAG,14600 fluorescence intensity (a.u.)
19,GCTTGACTAACATATTCTGTTGGATTGCTACCGCGCCATGCGGAGTCACCTAGTGCAG,7150 fluorescence intensity (a.u.)
20,ACCAATATATATATACTAATTAAATTTGTGGAACTTGGATCGGAGTCACCTAGTGCAG,4420 fluorescence intensity (a.u.)
21,TGCATTAATTATTGGAGAGTGCGGTCTCCTCTCCTCCCTCCGGAGTCACCTAGTGCAG,23200 fluorescence intensity (a.u.)
22,TTAATTTACCGGATTCAATATTCCATATTTAGAAGTCACCCGGAGTCACCTAGTGCAG,3350 fluorescence intensity (a.u.)
23,ATGACACATGCCGTTGATTGGTTGACACAGATCGGATTCGCGGAGTCACCTAGTGCAG,46900 fluorescence intensity (a.u.)
24,TTGCATGTTTGTGGATTGATACATTAGATATTGATCTATCCGGAGTCACCTAGTGCAG,3540 fluorescence intensity (a.u.)
25,AATTTACACTTAATTTGCTATTTGCTATACATGTTTTCTACGGAGTCACCTAGTGCAG,10800 fluorescence intensity (a.u.)
26,TTTGATTGAGATTGATAATAACCTGCTGTAACTTAGCGAACGGAGTCACCTAGTGCAG,61100 fluorescence intensity (a.u.)
27,GTCAATCATTGTTCTATGAGCTAGATGATAAAGATGACAACGGAGTCACCTAGTGCAG,8180 fluorescence intensity (a.u.)

row,Sequence,binding signal
1,AGTAATTATTAATTATTTTCCTATCATTTGATTTATTGTTCGGAGTCACCTAGTGCAG,35700 fluorescence intensity (a.u.)
2,CCCTTGTTTCTGTTTTGATTGCAACCTAAGAGACTCTTGACGGAGTCACCTAGTGCAG,6270 fluorescence intensity (a.u.)
3,TTCTGTAATTGATGCTCCTGCATTTTAGTGTATAAGTGTACGGAGTCACCTAGTGCAG,36500 fluorescence intensity (a.u.)
4,AATTGATTTACAATACTTCCTCCGTTTCACAATATAAGTGCGGAGTCACCTAGTGCAG,24700 fluorescence intensity (a.u.)
5,AGAAAATTTAATCTTAAATATGGACATTACGAATGTACAACGGAGTCACCTAGTGCAG,4110 fluorescence intensity (a.u.)
6,ATATAATGGGCACTATGATTTGCTCTAAATATTGGTCATTCGGAGTCACCTAGTGCAG,28800 fluorescence intensity (a.u.)
7,AAATTAACTTAATTAATAAGTTGAGCAGCCTGTAGGCCTTCGGAGTCACCTAGTGCAG,17500 fluorescence intensity (a.u.)
8,CATCATCTCTAATTTTAATCAAAATATAAACTTTGCAGTGCGGAGTCACCTAGTGCAG,9140 fluorescence intensity (a.u.)
9,GTACAATTTTCATAATTTGCATAAATCGAAAAGAAAAGTGCGGAGTCACCTAGTGCAG,12400 fluorescence intensity (a.u.)
10,TTCTCTAATTGGTAATTCATGATTAATCACTCCTACTTTACGGAGTCACCTAGTGCAG,48000 fluorescence intensity (a.u.)
11,TCATGGTGATTGCGGCATGAGAGAGTGAGGGTTCTGCGAGCGGAGTCACCTAGTGCAG,10300 fluorescence intensity (a.u.)
12,GACACTGGGTAAATTATTCAATTCTAACTAAATTATATGACGGAGTCACCTAGTGCAG,4590 fluorescence intensity (a.u.)
13,CATTAAGAGTGATTGAATCTTGTTCTAAACATTAACTTTTCGGAGTCACCTAGTGCAG,26300 fluorescence intensity (a.u.)
14,ATTGAATAATCAAAATTTCAATCTTTGATCGATGAGGTATCGGAGTCACCTAGTGCAG,12100 fluorescence intensity (a.u.)
15,TCTCCAAGATTGATCCGCATCTCCAACTAAACCCTCTCCTCGGAGTCACCTAGTGCAG,7230 fluorescence intensity (a.u.)
16,CATAAACTGAAGCTCATAATTGTTTGTGAAATCGTTTATCCGGAGTCACCTAGTGCAG,16900 fluorescence intensity (a.u.)
17,GCCGGGAGGGAGGGAGGGAGGGAGGGAGGGAGACCCCGCACGGAGTCACCTAGTGCAG,9960 fluorescence intensity (a.u.)
18,TTTAATATTTATAATTAATGTCAAACATCAGATGTGATAGCGGAGTCACCTAGTGCAG,12700 fluorescence intensity (a.u.)
19,ATGGAATTGATTAGAAGCCAGCCAGGCAGGGGAGGGTCGTCGGAGTCACCTAGTGCAG,33900 fluorescence intensity (a.u.)
20,CTTGATTGACGACCATCTCGTGGTTACCAATTCCATCACCCGGAGTCACCTAGTGCAG,60000 fluorescence intensity (a.u.)
21,CAAAATTTGATGAATGGAAGGGTCGAAACTGAGTGATTGCCGGAGTCACCTAGTGCAG,23600 fluorescence intensity (a.u.)
22,TACTAATCATAGACTAATTAGGCTCAAAAGATTCGTCTCACGGAGTCACCTAGTGCAG,31300 fluorescence intensity (a.u.)
23,TCCAATTGATTGCAAATCGATTCCTCACTCCTCTCTTATCCGGAGTCACCTAGTGCAG,57400 fluorescence intensity (a.u.)
24,CATGGTCAATCTACTCGTTAACGTACATTCACGGTTATTTCGGAGTCACCTAGTGCAG,9160 fluorescence intensity (a.u.)
25,TCTAATTGAAATTATTGTGTTTATGTATAAAGACAAATACCGGAGTCACCTAGTGCAG,24900 fluorescence intensity (a.u.)
26,TGACTCTTATTTAACGACTGATTGTTGTCAAGATAATGAACGGAGTCACCTAGTGCAG,3770 fluorescence intensity (a.u.)
27,TCCTGATTGTTCACAATTGTGCTAGTTCAAACAAGGCAAACGGAGTCACCTAGTGCAG,24800 fluorescence intensity (a.u.)

# Source: article PMC7819943, “Rice protein-binding microarrays: a tool to detect cis-acting elements near promoter regions in rice”
